Laboratory results as given in PubChem BioAssay AID720513 (Broad Institute, 2013).
Hit rate of the full screen: of about 2,100 compounds, about 480 (23%) were called active. Roughly 5% stayed inconclusive and do not appear here.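 How the source made its calls: active means fitted curve reaches 40% activation at or below the top valid concentration, in every replicate test; inconclusive means replicate tests disagree on the call; inactive means the rest, including activity in the opposite direction.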 The list is a sample of the results. Results with a measured potency or affinity are listed apart.

assay: activators raising PGC1a acetylation in cells, dose response, cell-based, cherry-picked samples, set 6 (AID 720513); conditions: U2OS PGC1a acetylation AlphaLISA, overnight, 0 = neutral, -100 = inhibitor control; series mostly up to 19.5 µM; activation (acetylation increase): at the top concentration;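 further: cells made to overexpress flag tagged PGC1a plus GCN5 acetyltransferase by viral infection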

Activation (acetylation increase), inactive:
C[C@@H]1CN([C@@H](C)CO)C(=O)CCCn2cc(nn2)CO[C@H]1CN(C)S(=O)(=O)c1ccccc1 -19%
CCCn1c(-c2ccccc2)cc(SC)c(C#N)c1=O -11.4%
COc1c(O)cc(O)c2c(=O)cc(-c3ccccc3)oc12 -3.89%
C=CCn1c(C)nnc1SCC(=O)NC1CC1 -11.2%
CC(C)c1ccc(NC(=O)CCNS(=O)(=O)c2cccc3nonc23)cc1 25.9%
Cc1cc(C)nc(SCC(=O)OCN2C(=O)c3ccccc3C2=O)n1 -12.4%
COc1ccccc1NS(=O)(=O)c1cccc(NC(=O)C2CC(=O)N(Cc3ccccc3)C2)c1 (configuration not stated) -13.3%
CCN(c1ccccc1)S(=O)(=O)c1ccc(OC)c(NC(=O)Cc2ccc(F)cc2)c1 23.9%
CCc1ccc(Nc2nnc(SCC(=O)Nc3ccc(C(=O)O)cc3)s2)cc1 7.61%
CCOc1ccccc1C(=O)NCCCCCC(=O)O -10.7%
COCCNC(=O)CN1CCC(NC(=O)C(C)(C)C)CC1 -10.4%
O=C(c1cc2ccccc2o1)N1CC=C(c2ccccc2)CC1 11.8%
CC1=Nc2ccccc2N=C(NC(=O)CN2CCN(c3ccccc3)CC2)C1c1ccccc1 (configuration not stated) 15.8%
COc1cc(C2C(C#N)=C(N)Oc3c2oc(CO)cc3=O)cc(OC)c1OC (configuration not stated) 14.7%
CC(C)N1CCc2c(sc(NC(=O)C3CCCCC3)c2C(N)=O)C1 -11.6%
COC(=O)[C@@]1(Cc2ccccc2CN=[N+]=[N-])N=C(c2ccc(OCCCO)cc2)O[C@H]1c1ccccc1 -52.1%
Cc1ccccc1-n1nnnc1Sc1nnnn1-c1ccccc1 -122%
Cc1ccccc1Cn1nc(C)c(NC(=O)c2cc(-c3cccs3)on2)c1C -5.04%
NC(=O)COC(=O)/C=C/c1ccc2ccccc2n1 21.1%
COc1ccc(S(=O)(=O)N2c3ccc(F)cc3CCC2C)cc1 (configuration not stated) 32.1%
CCOc1ccc(N2C(=O)Cc3ccccc3C2=O)cc1 -25.8%
O=C(CCc1nc2ccccc2c(=O)[nH]1)OCC(=O)N1CCc2ccccc21 1.36%
CCc1ccc(N2CC(O)=C(c3nc4ccccc4c(=O)[nH]3)C2=N)cc1 24.7%
CO[C@H]1CN(C)C(=O)c2ccc(NC(=O)c3ccno3)cc2OC[C@H](C)NC[C@H]1C 26.5%
Cc1cccc(C)c1NC(=O)CN(C)C(=O)c1cc(S(=O)(=O)N(C)C)ccc1N1CCCC1 8.66%
COc1ccccc1C(=O)Nc1ccc2c(c1)nc(CCNC(=O)c1ccco1)n2C 20.5%
CN(Cc1ccccc1)S(=O)(=O)c1ccc(S(=O)(=O)N(Cc2ccc(F)cc2)C2CCCC2)cc1 4.54%
Cc1ccc2nsnc2c1S(=O)(=O)N(Cc1ccco1)Cc1cc2cccc(C)c2[nH]c1=O 0.899%
COc1ccc(-c2csc(N(CCCN(C)C)C(=O)c3ccc(Br)cc3)n2)cc1 34.3%
COc1ccc(-c2csc(N(CCCN(C)C)C(=O)c3cccs3)n2)cc1 15.2%
CO[C@H]1CN(C)C(=O)c2cc(NC(C)=O)ccc2OC[C@@H](C)N(CC2CCCCC2)C[C@@H]1C 20.4%
CC(c1n[nH]c(=S)n1Cc1ccccc1)N(C)C (configuration not stated) 7.93%
CCCCSCCCNC(=O)c1cn(C)c2ccc(S(=O)(=O)N3CCCC3)cc2c1=O 34% [at 10 µM]
O=S(=O)(c1ccc2[nH]ccc2c1)N1CCCCCC1 -0.576% [at 5 µM]
CCNc1nc(Oc2ccc(C#N)cc2)cc(C(F)(F)F)n1 9.53%
CCOC(=O)C1=C(C)N=C2SC(C(=O)OC)=CC(=O)N2C1c1cccc(OC)c1 (configuration not stated) 15.5%
COc1ccccc1C(=O)Oc1cc(N)n(S(=O)(=O)c2ccc(C)cc2)n1 14.8%
Cn1c(Cl)cnc1C1CC(=O)c2cc(Cl)ccc2O1 (configuration not stated) -60.7%
Cc1noc(C)c1NC(=O)N(C)C[C@@H]1Oc2c(NS(=O)(=O)c3cn(C)cn3)cccc2C(=O)N([C@@H](C)CO)C[C@@H]1C -16.3%
CO[C@@H]1CN(C)C(=O)c2cc(NS(=O)(=O)c3ccc(Cl)cc3)ccc2OC[C@H](C)N(C)C[C@H]1C 24.4%
CC(C)C#Cc1ccc2c(c1)O[C@@H](CN(C)C(=O)C1CC1)[C@@H](C)CN([C@@H](C)CO)S2(=O)=O 6.72%
Cc1cccc(C)c1NC(=O)C(NC(=O)c1ccccn1)c1ccc([N+](=O)[O-])cc1 (configuration not stated) 27.5%
CCOC(=O)CC1C(=O)NCCN1S(=O)(=O)c1ccc(C)cc1 (configuration not stated) 3.45%
CCCCCC(=O)N1C[C@H](n2cc(-c3ccc(F)cc3)nn2)[C@@H](O)C[C@@H]1c1ccc(C)cc1 28.2%
CCOC(=O)C1=C(CS(=O)(=O)c2ccccc2)NC(=O)NC1c1ccc(O)c(OC)c1 (configuration not stated) -9.06%
OC[C@@H]1[C@H](c2ccc(C#CC3CCCC3)cc2)[C@H]2CN(CCC(F)(F)F)CCCCN12 -98.6%
CO[C@H]1CN(C)C(=O)c2cc(NC(=O)NC(C)C)ccc2OC[C@H](C)N(Cc2ccc(-c3ccccn3)cc2)C[C@@H]1C -41%
CCCS(=O)(=O)N1CCCC(C(=O)NCCCOC(C)C)C1 (configuration not stated) 7.83%
Cc1nnc(NC(=O)CSc2ncc(-c3ccccc3)[nH]2)s1 -29.7%
Cc1ccc(-c2nc(NC(=O)c3nn(C)cc3[N+](=O)[O-])sc2C)cc1 -105%
CO[C@H]1CN(C)C(=O)c2ccc(NS(=O)(=O)c3ccccc3)cc2OC[C@@H](C)N(C(=O)NC(C)C)C[C@@H]1C 3.81%
O=C(c1cc(Cl)ccc1Cl)N1CCc2ccccc21 17.3%
O=C(O)c1ccccc1C(=O)N1CCN(C(=O)c2ccccc2Cl)CC1 -22.8%
O=C(c1ccccc1Cl)N1CCNCC1 7.9%
C[C@H](CO)N1C[C@H](C)[C@@H](CN(C)Cc2cncnc2)Oc2cc(C#CC3CC3)ccc2S1(=O)=O 1.37%
O=C(COn1nnc2ccc(Cl)cc21)NC12CC3CC(CC(C3)C1)C2 9.47%
CC(C)(C)OC(=O)NCCc1nnc(SCc2ccc(Cl)cc2)o1 -3.74%
OC(CN1c2ccccc2Sc2ccccc21)Cn1nnc2ccccc21 (configuration not stated) 16.8% [at 10 µM]
CCOc1ccccc1OCCn1nnc2ccccc21 12.5%
CN1C[C@H](C(=O)N[C@]2(C)O[C@@]3(O)[C@@H]4CCCN4C(=O)[C@H](Cc4ccccc4)N3C2=O)CC2c3cccc4[nH]cc(c34)C[C@H]21 (some centres not stated) -13.6%
O=C(Nc1cccc(F)c1)N1C[C@@H]2N[C@H](C1)C2c1ccc(-c2ccc(F)cc2)cc1 (some centres not stated) -61.4%
C[C@H](CO)N1C[C@H](C)[C@H](CN(C)S(C)(=O)=O)Oc2ncc(-c3cc4ccccc4o3)cc2C1=O 15.1% [at 18 µM]
O=C(Nc1nc2ccccc2[nH]1)c1ccc(Cl)c(S(=O)(=O)N2CCCC2)c1 32%
CC(C)[C@H](NC(=O)NCc1cccs1)C(=O)O 11.6%
CCOc1ccnc(OCC)c1Br 4.57%
C[C@@H]1CN([C@H](C)CO)C(=O)c2cc(NS(C)(=O)=O)ccc2O[C@@H]1CN(C)S(=O)(=O)c1ccc(Cl)cc1 24.6%
CCN1CCN(Cc2ccc(NC(=O)c3ccc(C)c(NC(=O)c4c[nH]c5cc(C(F)(F)F)ccc5c4=O)c3)cc2C(F)(F)F)CC1 -97.3%
Cc1ccccc1S(=O)(=O)NCC[C@@H]1CC[C@@H](NC(=O)C2CCOCC2)[C@H](CO)O1 -0.888%
COCCSc1ccccc1C(=O)Nc1cc(C)on1 -34.8%
Cn1nnnc1SC1CC(=O)N(c2ccccc2)C1=O (configuration not stated) 31.9%
CN(C)C(=O)c1ccc(-c2ccc([C@@H]3[C@H]4CN(C(=O)CC5CC5)CC(=O)N4[C@H]3CO)cc2)cc1 8.08%
OC(c1ccc(Cl)cc1Cl)C(Cc1cccnc1)n1cncn1 (configuration not stated) 20%
OC(c1cc(-c2ccc(Cl)cc2)nc2ccccc12)C1CCCCN1 (configuration not stated) 34% [at 10 µM]
COc1ccc2c(c1)sc1nc(-c3ccccc3)cn12 31.5%
COc1ccc2c3c(n(C)c2c1)[C@H](CO)NCC31CCN(Cc2cc(F)ccc2F)CC1 35.2%
Cc1ccc(C(=O)NNC(=O)c2cccc(Br)c2)cc1 10.6%
Cc1ccccc1NC(=O)CC1c2ccccc2CC(C)(C)N1C (configuration not stated) 22.8%
O=C(COc1ccccc1)N1CCN=C1SCc1ccccc1 104%
Cc1cc(C)c2nc(N3CCCC(C(=O)N4CCC(C(N)=O)CC4)C3)sc2c1 (configuration not stated) 12.2%
CCN1CCN(c2nnc(-c3ccccc3)c3ccccc23)CC1 11.4%
Cc1ccc(S(=O)(=O)N2CCN(C(=O)CSc3nc4ccccc4c(=O)[nH]3)CC2)c(C)c1 38.8% [at 10 µM]
O=C1c2ccccc2-c2c1cccc2C(=O)N1CCN(C(=O)c2ccco2)CC1 -5.11%
Cn1nc(-c2ccccc2F)c2cc(C(=O)N3CCN(C(=O)c4ccco4)CC3)sc21 32.2%
CN1CCN(C(=O)c2sc(=S)n(-c3ccccc3)c2N)CC1 8.38%
Cc1cc(C)cc(C(=O)Nc2ccc3[nH]c(=O)[nH]c3c2)c1 1.98%
COc1cccc(N2CCN(c3ncnc4c3[nH]c3ccc(F)cc34)CC2C)c1 (configuration not stated) -116%
C=CCOc1ccccc1CNc1ccc2[nH]c(=O)[nH]c2c1 0.715%
O=C(C[C@H]1C=C[C@H](NC(=O)Nc2ccc(C(F)(F)F)cc2)[C@@H](CO)O1)NCc1ccccn1 36.2%
COc1ccc(S(=O)(=O)N2CCN(C(=O)c3cccs3)CC2)cc1OC 23.8%
O=C(Cc1ccccc1)N1N=C(c2ccncc2)CC1(O)C(F)(F)F (configuration not stated) 18.2%
CC(=O)c1cccc(-n2nnnc2SCC(=O)NNC(=O)C(C)C)c1 27.3%
C[C@H](CO)N1C[C@H](C)[C@H](CN(C)S(=O)(=O)c2ccc(F)cc2)Oc2ncc(-c3cccc(C(=O)N(C)C)c3)cc2C1=O 5.12%
Cc1nonc1NC(=O)CSc1nc(C2CCCCC2)nc2ccccc12 -21.9%
CC(C)(CO)CNc1ccn2nccc2n1 9.81%
Cc1cccc(C)c1NC(=O)CS(=O)CC(=O)Nc1ccc(F)cc1F (configuration not stated) -14.8%
O=C(CSC1=NS(=O)(=O)c2ccccc2N1)Nc1ccc(F)cc1 -19.9%
O=C1C=CCCN1C(=O)/C=C/c1cccc(Br)c1 -88.3%
